In the library only some 6.1% were active in any assay of this set; here they are far more common.
D1 PAM – Potentiators of Human D1 Dopamine Receptor: qHTS; HEK293 TREx D1 cells, calcium flux, dopamine EC20 potentiation; potentiation, % at 10 µM; 0.036% of 360,000 active; in the data active = potentiation above about 30%; also: 0% is about no effect
D1 agonist – Allosteric Agonists of the Human D1 Dopamine Receptor: qHTS. activation, % at 2 µM. HEK293 T-REx D1 cells, calcium flux, agonist mode. 1% of 360,000 active; in the data active = activation above about 30%; also: 0% is about no effect
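Inducible HEK293 T-REx D1 cells, force-coupled to calcium signalling, were plated at 4000 cells/well with tetracycline and held overnight at 30 C. After no-wash calcium dye loading, compound-evoked calcium rise over 180 s flagged agonists.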
D3 ag – qHTS of D3 Dopamine Receptor Agonist: qHTS. D(3) dopamine receptor (Homo sapiens), P35462. 0.58% of 410,000 active. max activation, %. D3R DiscoveRx beta-arrestin cells, luminescence, 90 min; in the data active = max activation above about 30%; also: 0% is about no effect
Target sequence (P35462 whole entry, looked up): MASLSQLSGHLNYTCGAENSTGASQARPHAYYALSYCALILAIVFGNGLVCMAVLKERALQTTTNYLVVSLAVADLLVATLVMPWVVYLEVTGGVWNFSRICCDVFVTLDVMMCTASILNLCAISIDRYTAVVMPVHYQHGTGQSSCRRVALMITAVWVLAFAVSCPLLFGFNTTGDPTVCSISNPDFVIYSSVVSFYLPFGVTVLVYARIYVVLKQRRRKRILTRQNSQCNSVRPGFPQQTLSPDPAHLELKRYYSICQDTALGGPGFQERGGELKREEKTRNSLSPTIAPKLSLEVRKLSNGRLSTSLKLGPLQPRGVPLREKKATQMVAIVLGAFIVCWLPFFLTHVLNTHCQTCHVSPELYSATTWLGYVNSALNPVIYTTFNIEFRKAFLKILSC
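Agonist-mode cell screen: cells plated at 1500/well and incubated overnight at 37 °C, then exposed to library compounds for 90 min at 37 °C. Detection reagent was added for 30–60 min at room temperature, and luminescence was read.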
D3 antag – qHTS of D3 Dopamine Receptor Antagonist: qHTS | D(3) dopamine receptor (Homo sapiens), P35462 | D3R cells, DiscoveRx beta-arrestin luminescence, antagonist mode; hits give low values | max response, negative = inhibition, % | 2.5% of 360,000 active | AID 652054, 2013; in the data active = max response below about -50%; inconclusive = no clear call, values can overlap the other calls; also: % is scaled to controls: 0 for no effect and ±100 for the full control effect
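Cells plated overnight at 1500 cells/well, then exposed to library compounds with dopamine controls for 90 minutes at 37 degrees C. DiscoveRx reagent added for 30–60 minutes at room temperature; luminescence read, quantitative HTS format.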
D1 antag – Antagonist of Human D 1 Dopamine Receptor: qHTS | D(1A) dopamine receptor (Homo sapiens), P21728 | HEK293 TREx D1 cells, calcium flux, dopamine EC80; hits give low values | activity change, negative = inhibition, % at 10 µM | 3.2% of 360,000 active | AID 504652, 2011; in the data active = activity change below about -30%; also: % is scaled to controls: 0 for no effect and ±100 for the full control effect
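Cells carrying a force-coupled, tetracycline-inducible human D1 receptor report calcium flux. Each well gets a 10 s baseline, compound with 180 s monitoring, then an EC80 dopamine stimulus with a second 180 s kinetic read.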
An asterisk follows results filed as active; ? = inconclusive; / = no result shown; ! = not active in a repeat.

SMILES	D1 PAM	D1 agonist	D3 ag	D3 antag	D1 antag
Cc1ccc(Nc2nc3nonc3nc2Nc2cccc(C(F)(F)F)c2)cc1Cl	-3	14	-19	/	-35*
CC1=C(C#N)C(NC(=O)c2cccc(Cl)c2)(C(F)(F)F)C(=O)N1 (stereo unspecified)	0	0	8	31	-31*!
COc1ccc2[nH]c3c(N4CCc5ccccc5C4)ncnc3c2c1	-7	8	4	0	-32*
O=[N+]([O-])c1cc(CN2CCN(c3ccccc3)CC2)c(O)c2ncccc12	16	1	-43	-109*	-11
Cc1ccccc1NC(=O)CSc1ccc(-c2cccs2)nn1	-2	4	3	/	5
CCN(CC)c1ccc2cc(-c3nc4ccccc4[nH]3)c(=O)oc2c1	-10	547*	8	19	-77*
N#C/C(=C\c1ccc(N2CCOCC2)o1)c1nc2ccccc2[nH]1	-2	64*	-3	-13	-20
O=C(C1CCCN(Cc2ccccc2F)C1)N1CCCCC1 (stereo unspecified)	-2	1	-29	-22	5
CCCNC(=O)NS(=O)(=O)c1ccc(Cl)cc1	-5	1	1	20	-20
CN1CCN(c2nc(NCc3ccco3)nc(N)c2[N+](=O)[O-])CC1	-4	2	-18	-80*	-6
Nc1nnc(SCC(=O)Nc2ccc(N3CCOCC3)c(Cl)c2)s1	-1	9	4	1	-37*
COc1ccc2c(CNCc3ccco3)c(C(=O)O)n(Cc3cccc(F)c3)c2c1	-2	0	4	/	-22
Cc1ccc(C(=O)OCCN(C)Cc2ccccc2)cc1	-4	-1	-9	-29	1
CCN(CC)CCCNC(=O)c1cc(-c2ccc(O)cc2)on1	-5	5	-3	-2	-44*
Cc1cc(C)cc(NC(=O)CSc2oc(-c3cccs3)nc2S(=O)(=O)c2ccc(Br)cc2)c1	0	-1	3	/	3
Cc1ccc(CN2CC[C@H]3C=CCc4cccc(c43)C2)cc1	-5	9	-71	-123*	/
COc1cc(C(=O)Nc2ccc(C(=O)NCC3CCCO3)cc2)cc(OC)c1OC (stereo unspecified)	-1	2	1	39	-4
Cc1ccc(S(=O)(=O)Nc2ccc3cn[nH]c3c2)c(C)c1	-7	4	-1	-10	-21
CC(=O)N1CCN(C(=O)c2cc3c(s2)CCCC3)CC1	/	/	8	-19	/
O=C(COC(=O)C12CC3CC(CC(C3)C1)C2)Nc1nccs1	3	6	2	1	-34*
COc1ccc(NS(=O)(=O)c2ccc3c(c2)CCN3C(=O)C2CC2)cc1OC	-3	17	2	/	-33*
COc1ccc(N2CCN(C(=O)CSc3nnc4n3C(C)(C)Cc3ccccc3-4)CC2)cc1	-3	1	28	44	-12
COc1ccc(C)c2sc(N3CCCC3)nc12	-2	0	-1	12	-37*
COc1ccc(CNC(=O)C2CCN(S(=O)(=O)c3cccc(-c4noc(C)n4)c3)CC2)cc1	-2	1	-12	/	4
COc1ccc2cc(CN(C(=O)Nc3ccccc3OC)C3CCCC3)c(=O)[nH]c2c1	-7	1	-4	18	-33*
SMILES	D1 PAM	D1 agonist	D3 ag	D3 antag	D1 antag
Cc1cccc(N(C)c2nc3ccccc3c3nnc(C)n23)c1	-4	19	-3	/	-8
O=c1oc2ccccc2c(Nc2ccccc2O)c1[N+](=O)[O-]	-4	1	-8	?	-9
COc1ccccc1C(=O)Oc1c(Sc2ccccc2)c(C)nn1C(C)(C)C	0	2	-16	/	3
CN(C)c1ccc(-n2cc3c(=O)n(C)c(=O)n(C)c3c2)cc1	-5	1	2	38	2
O=C(N/N=C/c1ccc[nH]1)c1sc2ccccc2c1Cl	-1	4	-30	-65*	-5
O=C(NCc1cccc(F)c1)c1cccc2c1C(=O)c1ccc(N3CCOCC3)cc1S2(=O)=O	/	/	56*	21	/
CC1CCN(CCOc2cc(Cl)ccc2Cl)CC1	-4	4	-5	?	-59*
O=C(/C=C/c1ccccc1)NC(=S)NNC(=O)Cc1cccs1	-1	0	-5	-72*	2
CCc1noc(C)c1C(=O)N1CCN(S(=O)(=O)c2cc(C)ccc2C)CC1	11	-1	-9	3	-31*
CCCOc1ccc(C2c3c(-c4ccccc4O)n[nH]c3C(=O)N2Cc2ccncc2)cc1OCC (stereo unspecified)	3	2	-11	/	-8
CC(=O)c1cccc(NC(=O)CN2C(=O)c3ccccc3Sc3ncccc32)c1	-4	0	8	/	-8
Cc1occc1C(=O)Nc1cccc(C(=O)NCc2ccccc2)c1	-16	6	-1	1	-40*
CCN(CCCNC(=O)c1ccc(Sc2ccc(Cl)cc2)c(NC(C)=O)c1)c1cccc(C)c1	3	-3	-5	/	39
Cc1ccc2c(C)nc(Nc3nc(CSc4nc5ccccc5s4)cc(=O)[nH]3)nc2c1	/	/	-16	0	/
CCN1c2ccccc2-c2nc(SCC(=O)Nc3c(C)cc(C)cc3C)ncc2S1(=O)=O	2	2	6	/	13
Cc1cc(C)cc(N2CC(c3nc4ccccc4n3C)CC2=O)c1 (stereo unspecified)	-10	4	-6	-54*	-4
C[C@@H](CSc1ccccc1)CN1CC[C@H](NC(=O)OCc2ccccc2)CCC1=O	-11	5	5	23	-13
CCc1c(C(=O)N2CCCN(C)CC2)csc1C	-7	0	-16	-14	-31*
Cc1noc(C)c1C(=O)Nc1nc(-c2ccc([N+](=O)[O-])cc2)cs1	-8	25	1	2	-51*
Cn1c(=O)c2c(-c3ccccc3)n(-c3cccc(C#N)c3)cc2n(C)c1=O	-1	1	-3	/	3
O=C(NCCc1csc(-c2ccc(F)cc2)n1)c1cccc(F)c1	-4	7	-5	/	-55*
CC(=O)c1ccc(N2C(=O)Nc3ccccc3S2(=O)=O)cc1	-1	6	9	/	16
Cc1cccc(OCCN2CCOCC2)c1C	-2	4	54*	-5	-12
